In PubChem BioAssay (NCI):
This is part of a sample that, as a whole, favours compounds with a hit. Of some 79,000 tested, about 15% had one in any assay. Cut-off read from the data, not from the text of the source: active = growth inhibition above about 70%; inactive = the rest.

Assays:
[1] = NCI Yeast Anticancer Drug Screen. Data for the rad50 strain (AID 155);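 note: 0% = growth of vehicle-only cultures of the same strain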; conditions: S. cerevisiae rad50 strain growth inhibition; at 50.0 µM; active compounds read high
Procedure, shortened: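 Cells are treated with compound, grown, and their growth is then scored against vehicle-only cultures of the same repair-deficient yeast strain.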

[2] = NCI Yeast Anticancer Drug Screen. Data for the mec2-1 strain (AID 157); conditions: S. cerevisiae mec2-1 strain, at 50.0 µM, active compounds read high
Procedure, shortened: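 Compounds were applied to mec2-1 yeast cells. Their growth was then compared with that of vehicle-treated cultures to give growth inhibition.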

[3] = NCI Yeast Anticancer Drug Screen. Data for the sgs1 mgt1 strain (AID 161);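 note: 0% = growth of cultures given vehicle only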; conditions: S. cerevisiae sgs1 mgt1 strain, at 50.0 µM, active compounds read high
Procedure, shortened: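 Yeast cells carrying a defined DNA-repair defect were exposed to test compounds. Growth inhibition was measured relative to vehicle-treated controls.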

[4] = NCI Yeast Anticancer Drug Screen. Data for the cln2 rad14 strain (AID 165);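 note: 0% = growth equal to vehicle treated cultures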; conditions: S. cerevisiae cln2 rad14 strain, at 50.0 µM, active compounds read high
Procedure, shortened: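 Strain: cln2 rad14 yeast, altered in cell cycle control and DNA damage repair. Read-out: growth inhibition vs vehicle.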

[5] = NCI Yeast Anticancer Drug Screen. Data for the bub3 strain (AID 167); conditions: S. cerevisiae bub3 mutant strain, at 50.0 µM, active compounds read high
Procedure, shortened: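 Part of a panel of yeast mutants defective in DNA damage repair or cell cycle regulation. Each strain is grown with compound, and inhibition is calculated relative to solvent-treated cultures.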

[6] = NCI Yeast Anticancer Drug Screen. Data for the mlh1 rad18 strain (AID 175); conditions: S. cerevisiae mlh1 rad18 strain growth inhibition; at 50.0 µM; active compounds read high
Procedure, shortened: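 A repair-deficient yeast strain is exposed to test compound, and growth is scored relative to vehicle-treated controls.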

Measured: growth inhibition

CC(=O)CCc1ccc2c(c1)OCCO2
inactive: [1] 27.9% | [2] -10.7% | [3] -7.55% | [4] -83.2% | [5] -3.8% | [6] -20.9%

COc1ccc(C(O)C(NCc2ccccc2)c2ccccc2)cc1 (stereo unspecified)
inactive: [1] 7.75% | [2] -7.3% | [3] 13.2% | [4] 11.8% | [5] 2.55% | [6] 23.9%

Cc1ccc2ccccc2c1CSc1nc(N)nc2c1ncn2CC(C)C
inactive: [1] 37% | [2] 23.6% | [3] 30.7% | [4] 25.6% | [5] 12.9% | [6] 46.5%

OC(C(=S)N1CCCC1)(c1ccccc1)c1ccccc1
inactive: [1] 10.8% | [2] 17.3% | [3] 24.2% | [4] 8.45% | [5] 9.6% | [6] -0.6%

c1cc(OCCOc2cccc3ocnc23)c2ncoc2c1
inactive: [1] -12.8% | [2] -15.6% | [3] -5.85% | [4] -14.8% | [5] -18.4% | [6] 0.65%

Fc1ccc(/C=C/c2ccc(/C=C/c3ccc(F)cc3)nn2)cc1
inactive: [1] 18.4% | [2] -4.2% | [3] 7.8% | [4] -13.1% | [5] 5.15% | [6] -1.5%

OCC(O)C(O)C(CN=Cc1ccccc1O)N=Cc1ccccc1O (stereo unspecified)
inactive: [1] 5.05% | [2] 1% | [3] 3% | [4] -26.1% | [5] 12.9% | [6] -2.45%

O=C(NCO)NCOCn1c(=O)n(CO)c(=O)n(CO)c1=O
inactive: [1] 5.05% | [2] -22.6% | [3] -2.5% | [4] 29.9% | [5] 9.7% | [6] -15.9%

COc1cc(C(=O)N2C[C@H](O)C[C@H]2C(=O)O)cc(OC)c1OC
inactive: [1] -18.4% | [2] -15.9% | [3] -32.8% | [4] -5.75% | [5] -16.4% | [6] -9.85%

Cc1ccc(Nc2ccc(Nc3ccc(C)cc3)c3c2C(=O)c2ccccc2C3=O)cc1
inactive: [1] -1.05% | [2] -16.9% | [3] -4.15% | [4] 5% | [5] -8.2% | [6] -4.45%

O=C1OCCN1N1C(=O)CC2(CCN(Cc3ccccc3)CC2)C1=O
inactive: [1] -10.8% | [2] 3% | [3] -0.95% | [4] 1.15% | [5] 0.25% | [6] -17.8%

OCC1OC(n2nc(-c3ccccc3)nc2-c2cnccn2)C(O)C(O)C1O (stereo unspecified)
inactive: [1] -37.4% | [2] -35.8% | [3] -31.4% | [4] 3.65% | [5] -46.1% | [6] -43.5%

CCOC(=O)c1c(NC(=O)CCl)ssc1=S
inactive: [1] 15.2% | [2] 28.4% | [3] 42.5% | [4] 22.8% | [5] 4.7% | [6] 43.6%

CC(=O)Nc1ccc(S(=O)(=O)Nc2c(N)[nH]c(=S)[nH]c2=O)cc1
inactive: [1] 14% | [2] 3.9% | [3] 1.25% | [4] -3.75% | [5] 9.5% | [6] 9.45%

CC1=C(C(=O)Nc2ccc([N+](=O)[O-])cc2)C(c2ccco2)C(C(=O)Nc2ccc([N+](=O)[O-])cc2)=C(C)N1
inactive: [1] 30.2% | [2] 35.5% | [3] 34.4% | [4] 38.2% | [5] 43.5% | [6] 14.9%

N#CSC1C=CS(=O)(=O)C1 (stereo unspecified)
inactive: [1] 44.6% | [2] 4.05% | [3] 19.6% | [4] -44.1% | [5] 3.55% | [6] 58.8%

CCC(=C(c1ccc(OCc2ccccc2)cc1)c1ccc(OCc2ccccc2)cc1)c1ccc(OC)cc1
inactive: [1] 14.7% | [2] -24.2% | [3] 9.45% | [4] -0.3% | [5] -20.8% | [6] -14.3%

COc1cc(C2C(Cl)C(=O)N2NC(=O)c2ccc(NC(C)=O)cc2)cc(Br)c1O (stereo unspecified)
inactive: [1] -0.25% | [2] -14.8% | [3] -9.6% | [4] -24.9% | [5] -7.9% | [6] -30.9%

C=C1C(=O)OC(CCCCCCCCCCCCCC(C)=O)[C@H]1C(=O)O (stereo partly specified)
inactive: [1] 10.2% | [2] -9.75% | [3] 22.1% | [4] 4.85% | [5] -10.9% | [6] 9.8%

CC(C)c1ccc(C=O)cc1
inactive: [1] 18.3% | [2] 31% | [3] -21.5% | [4] -12.2% | [5] -9.15% | [6] 11.4%

CC(=O)N1CCN(c2ccccc2Cl)CC1
inactive: [1] -10% | [2] -17.2% | [3] -18.4% | [4] -3.45% | [5] -10.6% | [6] -22.7%

CN(c1ccccc1)S(=O)(=O)c1ccc([N+](=O)[O-])cc1
inactive: [1] -13.4% | [2] -52.7% | [3] 6.75% | [4] -7.1% | [5] 21.8% | [6] -5.45%

O=C1c2ccccc2C(=O)N1C1CCCCC1
inactive: [1] 7.15% | [2] 35.9% | [3] 22.4% | [4] -4.25% | [5] 56.4% | [6] -16.6%

Cc1nn(C(=O)c2ccc(Cl)cc2)c2c1C(c1ccco1)SC(N)=N2 (stereo unspecified)
inactive: [1] -28.6% | [2] -17.5% | [3] -8.8% | [4] -17.9% | [5] -18.1% | [6] -14.8%

CCCN(CCC)S(=O)(=O)c1ccc(NC(=O)OC(c2ccccc2)(c2ccccc2)c2ccccc2)cc1
inactive: [1] 24.1% | [2] -4.3% | [3] 5.4% | [4] 7.95% | [5] -3.7% | [6] 0.95%

COc1cc(C=C2N=C(c3ccccc3)N(n3c(-c4ccccc4)nc4ccccc4c3=O)C2=O)cc(OC)c1OC
inactive: [1] -7.4% | [2] -6.6% | [3] 9.45% | [4] 7.85% | [5] 0.65% | [6] 21.6%

CCOC(=O)c1ccccc1Nc1c(C(=O)OCC)cnc2cc3c(cc12)OCO3
inactive: [1] -13.8% | [2] 3.95% | [3] -9.85% | [4] 2.85% | [5] -0.25% | [6] -7.8%

O=c1ccc2ccc(OP(=O)(O)O)cc2o1
inactive: [1] -12.4% | [2] -15.1% | [3] 11.4% | [4] 14.1% | [5] -34.7% | [6] 19.6%

Cc1ccc(S(=O)(=O)N/N=C(/c2ccccc2)c2ccsc2C)cc1
inactive: [1] 6.7% | [2] 37.3% | [3] 37% | [4] 24.2% | [5] 41.3% | [6] 53.4%

CCCNc1ncnc2c1ncn2C
inactive: [1] 10.6% | [2] -15% | [3] -3.55% | [4] 7.65% | [5] 7.45% | [6] -4.65%

Nc1ccc(Br)c(N)c1
inactive: [1] -0.95% | [2] -3.65% | [3] -5.35% | [4] -16.9% | [5] -21.6% | [6] -24.9%

Cc1c(C(=O)CC(=O)C(=O)Nc2ccccc2C(F)(F)F)[n+](=O)c2ccccc2n1[O-]
inactive: [1] 5.4% | [2] 8.05% | [3] -9.4% | [4] 16.9% | [5] 3.55% | [6] -6.45%

C=CCC1=C(C)C[C@@H]2CCC(=O)C=C12
inactive: [1] 9.05% | [2] -24.9% | [3] -8.5% | [4] 11.2% | [5] -13% | [6] 5.5%

Oc1ccccc1-c1nnc2n1N=C(c1ccc(-c3ccccc3)cc1)CS2
inactive: [1] 32.5% | [2] -12.3% | [3] 23.4% | [4] 20.3% | [5] -6.95% | [6] 7.55%

Cc1ccc(NC(=O)CCC(=O)C2CC(=O)CCC2=O)cc1C (stereo unspecified)
inactive: [1] -22.6% | [2] -14.8% | [3] -0.7% | [4] 5.75% | [5] 6.4% | [6] -9.9%

O=C(O)C(O)(O)C(=O)O
inactive: [1] -2.9% | [2] -11.2% | [3] -12.6% | [4] 22.6% | [5] 5.8% | [6] -4.05%

Cc1ccnc(Nc2nnc(Nc3cc(C)ccn3)c3ccccc23)c1
inactive: [1] -20.8% | [2] -12.6% | [3] -5.85% | [4] -22% | [5] -3.8% | [6] -4.45%

OC1CCCNC1 (stereo unspecified)
inactive: [1] 16.9% | [2] -4.5% | [3] 21.1% | [4] 18.1% | [5] 14.5% | [6] 30.2%

O=C1CSC(c2cccs2)N1c1nncs1 (stereo unspecified)
inactive: [1] 27.4% | [2] -14.8% | [3] 19.3% | [4] 14.6% | [5] 11.6% | [6] 21.6%

Nc1nc(N)c(-c2ccccc2)c(C(=O)Nc2ccc(Cl)c(Cl)c2)n1
inactive: [1] -27.9% | [2] -34.4% | [3] 4.1% | [4] 5.6% | [5] -23.1% | [6] -16.4%

Cc1ccc2ccccc2[n+]1CC(=O)c1ccc([N+](=O)[O-])cc1
inactive: [1] -16.8% | [2] -30.8% | [3] -9.3% | [4] 9.95% | [5] -11.2% | [6] -12.4%
